# Source: the supplement of paper PMC12282887
# ± gives the standard deviation of the averaged measurements.
# Key:
# Test in all cases: promoter activity interaction Z-score (Lux/OD deviation from empty-vector control); higher = stronger promoter induction by the compound
# [1] = system: E. coli BW25113 acrABp lux reporter
# Procedure, shortened: (§1)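 At 37°C, E. coli BW25113 reporter cultures in 40 µl LB Lennox in 384-well plates were read for OD600 and luminescence every 30 min for 12 h. Windows were 0–8 h for wild type and 1–9 h for deletion strains, and wells under 10% of the median growth value were removed. The score is the Z-transformed residual of growth-normalised luminescence against a control fit.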
# [2] = system: E. coli BW25113 micFp lux reporter
# Procedure, shortened: as §1
# [3] = system: E. coli BW25113 ompFp lux reporter
# Procedure, shortened: as §1
# [4] = system: E. coli BW25113 robp lux reporter
# Procedure, shortened: as §1
# [5] = system: E. coli BW25113 soxSp lux reporter
# Procedure, shortened: as §1
# [6] = system: E. coli BW25113 tolCp lux reporter
# Procedure, shortened: as §1
# [7] = 0.25 µg/ml, genetic background: wild type
# [8] = 0.25 µg/ml, genetic background: ΔmarA
# [9] = 0.25 µg/ml, genetic background: Δrob
# [10] = 0.25 µg/ml, genetic background: ΔsoxS
# [11] = 0.5 µg/ml, genetic background: wild type
# [12] = 0.5 µg/ml, genetic background: ΔmarA
# [13] = 0.5 µg/ml, genetic background: Δrob
# [14] = 0.5 µg/ml, genetic background: ΔsoxS
# [15] = 1 µg/ml, genetic background: wild type
# [16] = 1 µg/ml, genetic background: ΔmarA
# [17] = 1 µg/ml, genetic background: Δrob
# [18] = 1 µg/ml, genetic background: ΔsoxS
# [19] = 2 µg/ml, genetic background: wild type
# [20] = 2 µg/ml, genetic background: ΔmarA
# [21] = 2 µg/ml, genetic background: Δrob
# [22] = 2 µg/ml, genetic background: ΔsoxS
smiles,measurement,setting,value
CC1(C)S[C@@H]2[C@H](NC(=O)[C@H](N)c3ccc(O)cc3)C(=O)N2[C@H]1C(=O)O [Amoxicillin],promoter activity interaction Z-score,[1]; [7],-0.14 ± 0.051
same,promoter activity interaction Z-score,[1]; [8],-0.253 ± 0.59
same,promoter activity interaction Z-score,[1]; [9],-0.295 ± 0.22
same,promoter activity interaction Z-score,[1]; [10],-0.0223 ± 0.27
same,promoter activity interaction Z-score,[1]; [11],0.0232 ± 0.18
same,promoter activity interaction Z-score,[1]; [12],0.274 ± 0.094
same,promoter activity interaction Z-score,[1]; [13],-0.216 ± 0.0076
same,promoter activity interaction Z-score,[1]; [14],-0.454 ± 0.18
same,promoter activity interaction Z-score,[1]; [15],0.074 ± 0.092
same,promoter activity interaction Z-score,[1]; [16],-0.334 ± 1.8
same,promoter activity interaction Z-score,[1]; [17],-0.382 ± 0.033
same,promoter activity interaction Z-score,[1]; [18],-0.0766 ± 0.0011
same,promoter activity interaction Z-score,[1]; [19],2.15
same,promoter activity interaction Z-score,[1]; [20],0.388
same,promoter activity interaction Z-score,[1]; [21],0.134
same,promoter activity interaction Z-score,[2]; [7],0.256 ± 0.44
same,promoter activity interaction Z-score,[2]; [8],-0.0861 ± 0.065
same,promoter activity interaction Z-score,[2]; [9],0.0252 ± 0.083
same,promoter activity interaction Z-score,[2]; [10],-0.211 ± 0.11
same,promoter activity interaction Z-score,[2]; [11],0.278 ± 0.29
same,promoter activity interaction Z-score,[2]; [12],-0.0538 ± 0.13
same,promoter activity interaction Z-score,[2]; [13],0.0683 ± 0.17
same,promoter activity interaction Z-score,[2]; [14],-0.261 ± 0.46
same,promoter activity interaction Z-score,[2]; [15],0.0789 ± 0.095
same,promoter activity interaction Z-score,[2]; [16],-0.0503 ± 0.00046
same,promoter activity interaction Z-score,[2]; [17],0.0923 ± 0.071
same,promoter activity interaction Z-score,[2]; [18],-0.05 ± 0.078
same,promoter activity interaction Z-score,[2]; [19],1.75 ± 2.8
same,promoter activity interaction Z-score,[2]; [20],-0.285 ± 0.003
same,promoter activity interaction Z-score,[2]; [21],-0.0252 ± 0.1
same,promoter activity interaction Z-score,[2]; [22],-0.185 ± 0.25
same,promoter activity interaction Z-score,[3]; [7],0.146 ± 0.14
same,promoter activity interaction Z-score,[3]; [8],-0.696 ± 0.38
same,promoter activity interaction Z-score,[3]; [9],-0.183 ± 0.067
same,promoter activity interaction Z-score,[3]; [10],-0.811 ± 0.064
same,promoter activity interaction Z-score,[3]; [11],0.133 ± 0.13
same,promoter activity interaction Z-score,[3]; [12],-0.265 ± 0.34
same,promoter activity interaction Z-score,[3]; [13],-0.637 ± 0.024
same,promoter activity interaction Z-score,[3]; [14],-0.837 ± 0.48
same,promoter activity interaction Z-score,[3]; [15],-0.523 ± 0.21
same,promoter activity interaction Z-score,[3]; [16],-0.753 ± 0.13
same,promoter activity interaction Z-score,[3]; [17],-0.725 ± 0.24
same,promoter activity interaction Z-score,[3]; [18],-0.869 ± 0.041
same,promoter activity interaction Z-score,[3]; [20],-1.92
same,promoter activity interaction Z-score,[4]; [7],0.459 ± 0.29
same,promoter activity interaction Z-score,[4]; [8],-0.028 ± 0.04
same,promoter activity interaction Z-score,[4]; [9],-0.226 ± 0.034
same,promoter activity interaction Z-score,[4]; [10],-0.349 ± 0.75
same,promoter activity interaction Z-score,[4]; [11],0.699 ± 0.03
same,promoter activity interaction Z-score,[4]; [12],-0.354 ± 0.23
same,promoter activity interaction Z-score,[4]; [13],0.168 ± 0.52
same,promoter activity interaction Z-score,[4]; [14],-0.698 ± 0.12
same,promoter activity interaction Z-score,[4]; [15],-0.0437 ± 0.14
same,promoter activity interaction Z-score,[4]; [16],-0.0839 ± 0.86
same,promoter activity interaction Z-score,[4]; [17],0.396 ± 1.2
same,promoter activity interaction Z-score,[4]; [18],-1.05 ± 0.49
same,promoter activity interaction Z-score,[4]; [19],-1.64
same,promoter activity interaction Z-score,[4]; [20],0.17
same,promoter activity interaction Z-score,[5]; [7],0.174 ± 0.46
same,promoter activity interaction Z-score,[5]; [8],-0.165 ± 0.13
same,promoter activity interaction Z-score,[5]; [9],0.236 ± 0.24
same,promoter activity interaction Z-score,[5]; [10],-0.199 ± 0.15
same,promoter activity interaction Z-score,[5]; [11],0.319 ± 0.15
same,promoter activity interaction Z-score,[5]; [12],-0.00956 ± 0.1
same,promoter activity interaction Z-score,[5]; [13],0.0715 ± 0.076
same,promoter activity interaction Z-score,[5]; [14],-0.424 ± 0.15
same,promoter activity interaction Z-score,[5]; [15],0.0777 ± 0.017
same,promoter activity interaction Z-score,[5]; [16],-0.259 ± 0.12
same,promoter activity interaction Z-score,[5]; [17],0.156 ± 0.14
same,promoter activity interaction Z-score,[5]; [18],-0.361 ± 0.23
same,promoter activity interaction Z-score,[5]; [19],0.325 ± 0.57
same,promoter activity interaction Z-score,[5]; [20],-0.389 ± 0.55
same,promoter activity interaction Z-score,[5]; [21],0.0112 ± 0.1
same,promoter activity interaction Z-score,[5]; [22],0.999 ± 0.21
same,promoter activity interaction Z-score,[6]; [7],0.312 ± 0.33
same,promoter activity interaction Z-score,[6]; [8],-0.1 ± 0.033
same,promoter activity interaction Z-score,[6]; [9],0.375 ± 1
same,promoter activity interaction Z-score,[6]; [10],-0.105 ± 0.3
same,promoter activity interaction Z-score,[6]; [11],0.531 ± 0.051
same,promoter activity interaction Z-score,[6]; [12],0.00734 ± 0.28
same,promoter activity interaction Z-score,[6]; [13],0.919 ± 0.041
same,promoter activity interaction Z-score,[6]; [14],-0.655 ± 0.93
same,promoter activity interaction Z-score,[6]; [15],0.148 ± 0.45
same,promoter activity interaction Z-score,[6]; [16],-0.404 ± 0.22
same,promoter activity interaction Z-score,[6]; [17],0.949 ± 0.14
same,promoter activity interaction Z-score,[6]; [18],-0.0133 ± 0.46
same,promoter activity interaction Z-score,[6]; [19],0.917 ± 0.13
same,promoter activity interaction Z-score,[6]; [20],-0.67 ± 0.039
same,promoter activity interaction Z-score,[6]; [21],0.283 ± 0.8
same,promoter activity interaction Z-score,[6]; [22],-0.752 ± 0.58
